In PubChem BioAssay:
The source made the active and inactive calls.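 How the source made its calls: active means mean inhibition above 46.5%, the solvent-only control mean plus 3 SD; inactive means the rest.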

What follows are molecules tested against Nuclear receptor coactivator 2 (Homo sapiens) (UniProt Q15596) (assay: SRC2 coactivator transcriptional activity inhibitors, confirmation, cell-based, luminescence, HEK293, triplicate (AID 652008;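 further: 0% = DMSO-treated cells and 100% = Gossypol at 36 µM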)). Details: HEK293 GAL4-SRC2 luciferase reporter, at 8.9 µM, hits give high values.
Sequence of Nuclear receptor coactivator 2 (Homo sapiens) (Q15596 whole entry, looked up, the tested form may be a part): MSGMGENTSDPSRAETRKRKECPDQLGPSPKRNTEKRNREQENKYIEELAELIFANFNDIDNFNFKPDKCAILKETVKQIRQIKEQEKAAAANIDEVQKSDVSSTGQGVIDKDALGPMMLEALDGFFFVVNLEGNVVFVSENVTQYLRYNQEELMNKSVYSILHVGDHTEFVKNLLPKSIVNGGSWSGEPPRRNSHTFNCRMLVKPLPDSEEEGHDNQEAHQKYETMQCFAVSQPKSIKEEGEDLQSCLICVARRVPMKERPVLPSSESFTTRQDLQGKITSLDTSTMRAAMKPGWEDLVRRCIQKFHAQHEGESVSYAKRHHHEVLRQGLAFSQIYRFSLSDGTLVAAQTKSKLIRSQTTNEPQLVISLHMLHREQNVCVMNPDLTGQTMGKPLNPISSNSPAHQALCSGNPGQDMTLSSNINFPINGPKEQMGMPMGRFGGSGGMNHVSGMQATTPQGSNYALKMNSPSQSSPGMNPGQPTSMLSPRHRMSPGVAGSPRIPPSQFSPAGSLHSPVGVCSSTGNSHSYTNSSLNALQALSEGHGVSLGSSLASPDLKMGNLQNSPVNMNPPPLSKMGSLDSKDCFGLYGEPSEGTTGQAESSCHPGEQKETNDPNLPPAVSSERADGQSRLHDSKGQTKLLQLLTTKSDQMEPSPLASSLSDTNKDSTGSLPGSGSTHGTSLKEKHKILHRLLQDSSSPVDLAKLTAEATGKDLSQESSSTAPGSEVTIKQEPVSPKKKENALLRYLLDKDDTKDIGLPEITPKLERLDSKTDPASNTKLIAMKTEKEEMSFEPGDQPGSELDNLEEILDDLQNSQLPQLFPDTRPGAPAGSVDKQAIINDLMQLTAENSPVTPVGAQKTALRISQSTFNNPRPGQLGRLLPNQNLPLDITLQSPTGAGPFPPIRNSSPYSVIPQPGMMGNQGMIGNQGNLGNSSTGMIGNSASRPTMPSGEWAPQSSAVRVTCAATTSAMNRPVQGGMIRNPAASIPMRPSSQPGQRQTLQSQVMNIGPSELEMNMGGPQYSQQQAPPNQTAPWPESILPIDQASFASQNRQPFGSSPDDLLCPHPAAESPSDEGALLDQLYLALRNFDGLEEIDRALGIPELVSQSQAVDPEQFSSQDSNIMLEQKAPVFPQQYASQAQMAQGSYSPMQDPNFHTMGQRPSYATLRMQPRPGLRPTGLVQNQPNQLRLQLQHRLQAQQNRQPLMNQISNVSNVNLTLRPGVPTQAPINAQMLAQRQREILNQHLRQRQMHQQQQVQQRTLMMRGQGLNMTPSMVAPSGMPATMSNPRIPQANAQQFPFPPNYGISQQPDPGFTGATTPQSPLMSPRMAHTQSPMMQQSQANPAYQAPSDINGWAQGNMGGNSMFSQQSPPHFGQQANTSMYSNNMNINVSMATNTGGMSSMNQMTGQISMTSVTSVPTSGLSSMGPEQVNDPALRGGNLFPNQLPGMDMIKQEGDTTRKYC

Question: With `O=C(Nc1ccc(N2CCN(C(=O)c3ccco3)CC2)c(Cl)c1)c1cc2ccccc2o1` as the molecule, how does the inhibition read?
Answer: 3.49% (inactive)

Question: With `O=C(CCl)Nc1ccc(Oc2cnc3ccccc3n2)cc1` as the molecule, how does the inhibition read?
Answer: 46.6% (active)

Question: With `CCn1c(Oc2cccc(Br)c2)nc2c1c(=O)n(C)c(=O)n2C` as the molecule, how does the inhibition read?
Answer: 10.2% (inactive)

Question: How did the inhibition turn out when `CCn1ccnc1CN(C)Cc1cn[nH]c1-c1ccc(F)cc1F` was run?
Answer: 10.5% (inactive)

Question: With `O=C1CCC2S/C(=C/Nc3ccc(C(F)(F)F)cc3)C(=O)N12` (centres undefined) as the molecule, how does the inhibition read?
Answer: 66.4% (active)

Question: How did the inhibition turn out when `Cc1ccc(Oc2ccc(C(=O)NCc3ccncc3)cc2)cc1` was run?
Answer: 21.1% (inactive)

Question: For `Cc1ccc(-c2cc(C(=O)NCCCN3CCOCC3)no2)cc1`, which inhibition is on record?
Answer: 53.2% (active)

Question: How did the inhibition turn out when `Cc1sc2ncnc(NC3CCN(Cc4ccccc4)CC3)c2c1C` was run?
Answer: 29% (inactive)

Question: How did the inhibition turn out when `Cc1ncc(CO)c(/C=N/Nc2ccc(C(F)(F)F)cn2)c1O` was run?
Answer: 38.8% (inactive)

Question: With `COc1cccc(N2CCN(c3c(C#N)c(C(F)(F)F)nn3C)CC2)c1` as the molecule, how does the inhibition read?
Answer: 41.6% (inactive)

Question: Which inhibition does the source give for `CC(=O)Nc1ccc(OCC(=O)Nc2ccc(Cl)c(S(=O)(=O)N3CCOCC3)c2)cc1` here?
Answer: 19.6% (inactive)

Question: With `c1cn(-c2ncnc3sc4c(c23)CCCC4)cn1` as the molecule, how does the inhibition read?
Answer: -4.88% (inactive)

Question: With `Cc1ccc(C(=O)C(C(=O)/C=C/c2ccccc2)=C2SCCCS2)cc1` as the molecule, how does the inhibition read?
Answer: 56% (active)

Question: For `CC(C)CCNC(=O)c1sc2ccc(S(=O)(=O)N3CCCCC3)cc2c1N`, which inhibition is on record?
Answer: 27.6% (inactive)

Question: For `CCOC(=O)C1CCN(C(=O)c2ccc(OCC(=O)Nc3cccc(C(F)(F)F)c3)c(OC)c2)CC1`, which inhibition is on record?
Answer: 45.3% (inactive)

Question: Which inhibition does the source give for `CC1CCN(c2ccc(-c3cccc(NC(=O)C(F)(F)F)c3)nn2)CC1` here?
Answer: 60% (active)

Question: For `CC(C)(C)c1cc(/C=N/O)cc(C(C)(C)C)c1O`, which inhibition is on record?
Answer: 9.3% (inactive)

Question: For `C=C1C(=O)C23C(O)C1CCC2C12COC3(O)C(O)C1C(C)(C)CCC2O` (centres undefined), which inhibition is on record?
Answer: 25.9% (inactive)

Question: How did the inhibition turn out when `COc1ccc(CNc2ncc(-c3ccc(F)cc3)n2C)c2ccccc12` was run?
Answer: 94.5% (active)

Question: Which inhibition does the source give for `O=C(Nc1ccc(OCc2ccccc2Cl)cc1)c1cccnc1` here?
Answer: 52.2% (active)

Question: Which inhibition does the source give for `COc1ccc(S(=O)(=O)N2CCOCC2)cc1NC(=O)CCNC(=O)c1ccc(Br)cc1` here?
Answer: 44.6% (inactive)

Question: Which inhibition does the source give for `c1ccc2c(-c3cccc4nccn34)cncc2c1` here?
Answer: 11% (inactive)

Question: Which inhibition does the source give for `Cc1cc(Nc2cccc(Cl)c2)nc(NCc2ccccc2)n1` here?
Answer: 13.1% (inactive)

Question: Which inhibition does the source give for `CN(C)S(=O)(=O)N1CCC(Oc2cccc(C(=O)NC3CCCCC3)c2)CC1` here?
Answer: 13.4% (inactive)

Question: Which inhibition does the source give for `Cc1noc(/C=C/c2ccco2)c1S(=O)(=O)N1CCC(C(=O)Nc2ccc(Cl)cn2)CC1` here?
Answer: 24.2% (inactive)

Question: For `CN(c1ccc(C(=O)N2CCN(Cc3ccc4c(c3)OCO4)CC2)cc1)S(=O)(=O)c1ccccc1`, which inhibition is on record?
Answer: 37.4% (inactive)

Question: For `COc1ccc(-c2noc(CCCCC(=O)N3CCN(c4cc(C)ccc4C)CC3)n2)cc1`, which inhibition is on record?
Answer: 48.2% (active)

Question: For `Cc1ccc(-c2nnc(SCC(=O)Nc3ccccc3F)o2)cc1`, which inhibition is on record?
Answer: 60% (active)

Question: For `COCCNC(=O)c1c[nH]c2ccc(S(=O)(=O)N3CCc4ccccc43)cc2c1=O`, which inhibition is on record?
Answer: 33.5% (inactive)

Question: `C=C1C(=O)C23CCC4C(C)(C(=O)OC)CCCC4(C)C2CCC1(O)C3` (centres undefined) was tested. Which inhibition did it give?
Answer: 98.2% (active)

Question: Which inhibition does the source give for `Cc1cc(NC(=O)Cc2ccccc2)c2ccccc2n1` here?
Answer: 24.6% (inactive)

Question: How did the inhibition turn out when `O=C(Nc1ccc2c(c1)OCCO2)c1[nH]c(C(F)(F)F)nc1-c1ccccc1` was run?
Answer: 49.1% (active)

Question: For `O=S(=O)(Nc1ccc2c(c1)OCCO2)c1cccc2nsnc12`, which inhibition is on record?
Answer: 44% (inactive)

Question: With `COc1ccc2c(=O)cc(-c3ccncc3)oc2c1OC` as the molecule, how does the inhibition read?
Answer: 41.5% (inactive)
